VP16 counter = inhibits Gal4-VP16 luciferase reporter, ROR gamma counter-screen | Drosophila S2 Gal4-VP16 UAS-luciferase, luminescence, 20 h | Potency, µM (doses to about 53.6 µM), actives largely listed as inhibitors | 310,000 compounds, 3.5% hits;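 further: Gal4-VP16 expression switched on by copper sulfate through the metallothionein promoter; nearly all actives have a fitted effect of over 50% in size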
RORg inh = blocks mouse ROR gamma transcriptional activity | P51450 | Drosophila S2 Gal4-RORgamma UAS-luciferase reporter, 20 h | Potency, µM (highest dose often 53.6 µM), usual class: inhibitors | 310,000 compounds, 5.4% hits; further: nearly all actives have a fitted effect of over 60% in size
Target sequence (P51450 whole entry, looked up, the tested form may be a part): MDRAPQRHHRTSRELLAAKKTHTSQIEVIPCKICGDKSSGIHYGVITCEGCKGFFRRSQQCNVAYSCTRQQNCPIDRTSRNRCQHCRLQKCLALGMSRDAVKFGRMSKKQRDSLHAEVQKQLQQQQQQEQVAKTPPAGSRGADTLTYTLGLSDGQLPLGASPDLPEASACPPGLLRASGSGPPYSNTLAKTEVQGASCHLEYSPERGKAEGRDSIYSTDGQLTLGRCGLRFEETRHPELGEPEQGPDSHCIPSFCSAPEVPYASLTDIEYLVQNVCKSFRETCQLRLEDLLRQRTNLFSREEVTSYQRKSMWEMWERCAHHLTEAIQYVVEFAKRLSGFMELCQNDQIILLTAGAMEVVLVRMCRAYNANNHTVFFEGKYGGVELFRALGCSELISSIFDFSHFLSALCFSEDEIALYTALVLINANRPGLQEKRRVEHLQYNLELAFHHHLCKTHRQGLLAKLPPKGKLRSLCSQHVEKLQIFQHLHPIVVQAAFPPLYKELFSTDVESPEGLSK
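ROR gamma transcriptional activity was tracked as Gal4-UAS luciferase output in stably transfected Drosophila Schneider cells, with compound added 1 hr before 700 uM copper sulfate induction and a 20 hr ambient-temperature incubation.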
NPSR antag = neuropeptide S receptor (human) antagonism, cAMP. Q6W5P4. CHO-NPSR cells, cAMP TR-FRET, antagonist mode. Potency, µM (highest dose often 38.3 µM), hits mostly inhibitors. 220,000 compounds, 1% hits; further: nearly all actives have a fitted effect of over 50% in size
B2AR arrestin = agonists driving beta-arrestin recruitment to human beta2-adrenergic receptor; beta-arrestin recruitment to beta2AR, cell-based reporter; Potency, µM (series often up to 46.1 µM), usual class: activators; 330,000 compounds, 0.02% hits; further: nearly all actives have a fitted effect of over 65% in size
Large screens that a line does not name were inactive. Most compounds without a hit are left out; they make up all but 5.7% or so of the library. The call rests on the fitted dose curve; in most records, active means well fitted curve in the direction sought with a large enough effect; inconclusive means small, poorly fitted or top-dose-only effect, or another doubt; inactive means no such curve, though single readings can be large; an effect the other way counts as inactive or inconclusive.

COc1ccc(CCNC(=S)NC(=O)c2cccc(Cl)c2)cc1OC	VP16 counter inconclusive, RORg inh 11µM
O=C(N/N=C1\CCc2ccccc21)c1ccc(O)cc1	none
COc1ccc(NCc2nc3ccccc3n2CCOc2ccccc2)cc1	RORg inh 16µM
Cc1ccc(/C=N/N(C)S(=O)(=O)c2ccc(C)cc2)cc1	VP16 counter 18µM (no result: NPSR antag)
CC(C(=O)O)n1c2ccccc2c2cnn(C)c(=O)c21 (stereo not drawn)	none (no result: NPSR antag)
Cc1nc(NCc2ccccc2)c2nc(-c3ccccc3)n(CCN(C)C)c2n1	none (no result: NPSR antag, B2AR arrestin)
CCn1cc(C(=O)O)c(=O)c2cc(F)c(N3CCN(C(=S)NC(=O)c4ccc(F)cc4)CC3)cc21	VP16 counter 4µM, RORg inh 2.5µM
CCOC(=O)c1nc(NNC(=O)c2ccc([N+](=O)[O-])cc2)sc1C	VP16 counter 6.31µM, RORg inh inconclusive (no result: NPSR antag)
COC(=O)CSc1nnc2n(-c3ccc(OC)cc3)c(=O)c3c4c(sc3n12)CCCCC4	NPSR antag inconclusive
CCN(CC)S(=O)(=O)c1cccc(C(=O)N/N=C/c2cccc(O)c2O)c1	none
Cc1nn(C)c(-c2n[nH]c(=S)n2-c2ccccc2)c1Cl	RORg inh 11.2µM
Cc1cc(-c2n[nH]c(=S)n2-c2ccccc2C)cs1	VP16 counter 6.3µM, RORg inh 2.8µM
COc1ccc(C(=O)NC(=S)NCCO)cc1Br	VP16 counter 1.1µM, RORg inh 0.79µM
O=C(NC(=S)Nc1ccccc1N1CCOCC1)c1ccc(Br)cc1	none (no result: VP16 counter, RORg inh, NPSR antag)
CC(=O)N1CCN(C(=S)NC(=O)C23CC4CC(CC(C4)C2)C3)CC1	RORg inh 14.1µM
CN1CCN(c2ccccc2NC(=O)c2ccc(-c3ccc(Cl)cc3Cl)o2)CC1	NPSR antag inconclusive
COc1ccc(C(OCCN2CCC[C@H](C(=O)O)C2)(c2ccc(OC)cc2)c2ccc(OC)cc2)cc1	none (no result: NPSR antag, B2AR arrestin)
COc1cc(C(=O)OC2CCOC2=O)cc(Cl)c1OC (stereo not drawn)	none (no result: NPSR antag)
O=C1OCCC1Sc1nc2cc(Cl)ccc2n1Cc1ccccc1 (stereo not drawn)	VP16 counter inconclusive, RORg inh 13µM
CCC(=O)c1cc(F)c(N2CCN(C(=O)Cc3ccccc3)CC2)cc1C	VP16 counter 13µM
CC(C)c1ccc(C(=O)NC(=S)NCc2cccnc2)cc1	VP16 counter inconclusive, RORg inh 2.82µM
CCn1c(CSCc2ccc(C)cc2)nnc1SCC(=O)N1CCN(c2ccccc2)CC1	none
O=C(CSc1nnc2c(Cl)cc(Cl)cn12)N1CCN(c2ccc(F)cc2)CC1	none
CCOc1cc(N2CCOCC2)c(OCC)cc1NC(=O)c1ccccc1C	none
Cc1ccccc1-c1nc(N2CCN(C)CC2)c2ccccc2n1	none (no result: NPSR antag, B2AR arrestin)
COc1ccc(/C=C\C(=O)NCC(=O)N/N=C/c2cccc(OC)c2O)cc1	VP16 counter 7.94µM, RORg inh 1.58µM (no result: NPSR antag)
O=C(Nc1ccccc1)Nc1cc(OCC(F)(F)F)cc(OCC(F)(F)F)c1	VP16 counter 16µM, RORg inh inconclusive, NPSR antag inconclusive
CCCCNC(=O)c1ccc(Cn2c(=S)[nH]c3c([nH]c4ccc(OC)cc43)c2=O)cc1	VP16 counter 17.8µM, RORg inh 12.6µM
Cc1cccc(CS(=O)(=O)c2nnc([C@H](Cc3ccccc3)NC(=O)OC(C)(C)C)o2)c1	VP16 counter 11µM, RORg inh 11µM, NPSR antag inconclusive
CCCCn1c(-c2csc3c2CCCC3)n[nH]c1=S	VP16 counter inconclusive, RORg inh 3.5µM
Cc1c(/C=N/Nc2nc3ccccc3[nH]2)c2ccccc2n1C	VP16 counter inconclusive, RORg inh 5µM, NPSR antag inconclusive
COc1cc(/C=C/C(=O)c2cccc([N+](=O)[O-])c2)cc(OC)c1OC	VP16 counter inconclusive, RORg inh 16µM
NNC(=O)c1cccc(COc2ccccc2Br)c1	VP16 counter inconclusive, RORg inh inconclusive
Fc1cccc(CNc2ncnc3ccc(-c4ccccc4Cl)cc23)c1	none (no result: VP16 counter, RORg inh, NPSR antag)
CCOc1ccccc1NC(=S)/C(=C(\[O-])c1ccc2c(c1)OCCO2)[n+]1ccc(CC)cc1	none
CC(C)C[C@H](NC(=O)[C@H](Cc1cnc[nH]1)NC(=O)[C@@H](N)Cc1cnc[nH]1)C(=O)NCC(=O)NCC(=O)N[C@@H](C)C(=O)N[C@@H](CCCCN)C(=O)N[C@@H](CCC(N)=O)C(=O)N[C@@H](C)C(=O)NCC(=O)N[C@@H](CC(=O)O)C(=O)N[C@H](C(=O)O)C(C)C	none (no result: NPSR antag, B2AR arrestin)
CC(C)c1ccc(NC(=S)NN2CCN(C)CC2)cc1	RORg inh 11.2µM
CC(=O)Nc1ccc(NC(=O)c2cc(-c3cc(C)cc(C)c3O)n[nH]2)cc1	none (no result: NPSR antag)
Cc1c(Cl)c(-c2n[nH]c(=S)n2CC(C)C)nn1C	VP16 counter inconclusive, RORg inh 12.6µM
COC(=O)N/N=C/c1cn(CCOc2ccc(OC)cc2)c2ccccc12	none (no result: NPSR antag)
Cc1c(C)n(CCc2ccccc2)c2ncnc(NN)c12	VP16 counter inconclusive (no result: NPSR antag)
O=P(O)(O)OC(CO)CO	none (no result: NPSR antag, B2AR arrestin)
CNC(=S)/N=C(/Nc1ccccc1)c1ccccc1	VP16 counter inconclusive, RORg inh inconclusive
Cc1ccc(C(=O)Nc2ncc(C)s2)o1	RORg inh inconclusive
CN(Cc1c(C(=O)N/N=C/c2ccc(O)cc2)nnn1-c1nonc1N)c1ccccc1	none (no result: NPSR antag)
CCOc1ccc(OCCn2c(=S)[nH]c3ccccc32)cc1	VP16 counter 5µM, RORg inh 5µM (no result: NPSR antag)
CC(C)C1NC(=S)N(C2CCCCC2)C1=O (stereo not drawn)	VP16 counter inconclusive, RORg inh 6.3µM
COc1ccc2c(c1)CC/C(=C\Nc1ccc3c(c1)OCO3)C2=O	RORg inh inconclusive
Cc1ccc(/C=C2\SC(=S)N(Cc3ccccc3)C2=O)o1	none
c1ccc2c(-n3ccnc3)nc(-c3ccoc3)nc2c1	none (no result: NPSR antag, B2AR arrestin)
COC(=O)c1ccc(-c2nc3cc(Cl)c(N)cc3s2)cc1	RORg inh 5µM
CNC(=S)N1N=C(c2ccccc2)CC1c1ccccc1Cl (stereo not drawn)	RORg inh 18µM, NPSR antag inconclusive
Cc1ccc2c(Cl)cc(Cl)c(OCC(=O)NCCc3ccccn3)c2n1	RORg inh inconclusive
FC(F)(F)Oc1ccc(NC(=S)Nc2ccc(OC(F)(F)F)cc2)cc1	VP16 counter inconclusive, RORg inh inconclusive
C/C(=N\NC(=O)C1CC1)c1ccccc1O	VP16 counter 6.3µM, RORg inh 1µM
O=[n+]1ccn([O-])c2ccccc21	none (no result: NPSR antag, B2AR arrestin)
C/C(=N\NC(=O)C1CC1)c1ccccc1Br	VP16 counter 10µM, RORg inh inconclusive (no result: NPSR antag)
COc1ccc2cccc(N3CCN(CCNC(=O)c4ccc(F)cc4)CC3)c2c1	none (no result: NPSR antag, B2AR arrestin)
Fc1ccc(CNC(=S)NC2CCCCC2)cc1	VP16 counter 11µM, RORg inh 5µM
COC(=O)CS(=O)(=O)c1nnc([C@H](Cc2ccccc2)NC(=O)OC(C)(C)C)o1	VP16 counter inconclusive, RORg inh inconclusive, NPSR antag 7.9µM
COc1ccc(N/C=C2\CCOC2=O)cc1	none
CC[C@@H](C(=O)[C@@H](C)[C@@H](O)[C@H](C)CCc1ccc(C)c(O)c1C(=O)O)[C@H]1O[C@](CC)([C@H]2CC[C@](O)(CC)[C@H](C)O2)C[C@@H]1C	VP16 counter 6.31µM, RORg inh inconclusive (no result: NPSR antag)
C[C@@H](NC(=O)c1nc[nH]c1C(=O)N[C@H](C)c1ccccc1)c1ccccc1	none (no result: VP16 counter, RORg inh, NPSR antag)
Cc1ccccc1C(=O)/C(C#N)=N/Nc1c(C)n(C)n(-c2ccccc2)c1=O	VP16 counter 20µM, RORg inh 8.9µM
Cc1c(NC(=O)Nc2ccc3c(c2)OCO3)cccc1[N+](=O)[O-]	none (no result: NPSR antag)
C[C@@H]1C(SC2Cn3cnc[n+]3C2)=C(C(=O)[O-])N2C(=O)[C@H]([C@@H](C)O)[C@@H]12 (stereo partly drawn)	none (no result: NPSR antag, B2AR arrestin)

Source: PubChem BioAssay
